# The entries come from a sample that favours hits as a whole.
# TDP-43 rescue: qHTS of TDP-43 Inhibitors: NCGC Sytravon Library Screen; yeast TDP-43 toxicity rescue, BacTiter-Glo growth, 24 h; Potency, µM (titrated, usually from 46.1 µM), actives largely listed as activators; hit rate 0.45% among 45,000; active = well fitted activation curve with a large enough effect; note: 0% is about no effect; nearly all actives have a fitted effect of over 55% in size
#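 TDP-43-expressing yeast, pregrown in raffinose, seeded at OD600 0.02 in galactose medium with compound for 24 hr at 30 deg C. Growth read by BacTiter-Glo luminescence, so rescue of toxicity appears as activation.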
# Numbers without * were called inactive; i = inactive. Potency is the fitted concentration of half-maximal effect.
SMILES,TDP-43 rescue
COc1cc(NC(=O)Cn2c(=O)n(CC(=O)NCCc3ccc(OC)c(OC)c3)c(=O)c3sccc32)cc(OC)c1,i
CCOC(=O)C1CCN(C(=O)CNC(=O)c2nn(-c3ccc(OC)c(OC)c3)c(=O)c3ccccc23)CC1,i
CCCCOC(=O)/C=C/c1ccc(OC(=O)OC)c(OC(=O)OC)c1,i
COc1cccc(/C=N/NC(=O)N/N=C/c2cccc(OC)c2O)c1O,i
O=C(CN1CCN(Cc2ccccc2)CC1)NCc1ccccc1Cl,i
COc1ccc(/C=N/NC(=O)Cn2cnc3c2c(=O)n(C)c(=O)n3C)cc1,i
CC(=O)c1ccc(Sc2nnnn2-c2ccccc2)c([N+](=O)[O-])c1,20µM*
O=C(c1ccco1)c1cn(CC(=O)N2CCCc3ccccc32)c2ccccc12,18µM*
O=C(O)C(NS(=O)(=O)c1ccc(F)cc1)c1ccccc1 (stereo unspecified),i
CCc1ccc(C(O)c2ncc(-c3ccccc3OC)[nH]2)cc1 (stereo unspecified),i
O=C(Nc1ccc(Br)cn1)c1cccc(-c2cc3ccccc3oc2=O)c1,i
Cc1cc(F)ccc1NCc1ccccc1[N+](=O)[O-],i
COc1cccc(C(=O)NCCCNC(=O)c2ccccn2)c1,i
COc1ccc(-n2nc(C(=O)NCC(=O)N3CCC(C)CC3)c3ccccc3c2=O)cc1Cl,18µM*
CCCN1C(=O)S/C(=C/c2ccc(N3CCOCC3)o2)C1=O,i
CN(Cc1ccc(F)cc1)C(=O)C(c1ccccc1)c1ccccc1,i
CCC(=O)Nc1ccc(NC(=O)c2cc3ccccc3o2)c(OC)c1,i
COc1cc(/C=C/C(=O)OC(C)C(=O)Nc2ccc(Cl)cn2)ccc1OC(F)F (stereo unspecified),i
CC1=C(C(=O)NC(C)CCc2ccccc2)C2(CCC(C)CC2)OC1=O (stereo unspecified),i
Cn1c(=O)c2c(ncn2CCOc2ccc(Br)cc2)n(C)c1=O,11µM*
COc1cccc2c1O/C(=N\O)C(C(=O)Nc1cccc(C)c1C)C2 (stereo unspecified),i
C=CCn1c(COc2ccccc2)nc2ccccc21,i
O=C(Nc1ccc(F)cc1)c1ccc(Br)c(S(=O)(=O)N2CCOCC2)c1,i
CC(=O)c1cc(C#N)c(N(C)Cc2ccccc2)nc1C,i
COc1cc(OC)cc(C(=O)Nc2c(C)nn(-c3ccccc3)c2C)c1,i
SMILES,TDP-43 rescue
COc1cc(NC(=O)c2ccc(-c3c(C)noc3C)c3ccoc23)cc(OC)c1OC,i
c1cc(-c2ccc(N3CCOCC3)cc2)n2ccnc2c1,i
COc1ccc(N2CCN(C(=S)NC(=O)c3cccs3)CC2)c([N+](=O)[O-])c1,28µM*
COc1cc(OC)cc(C(=O)N[C@H](C(=O)Nc2nc(-c3ccc(F)c(F)c3)cs2)C(C)C)c1,i
COc1ccccc1CNC(=O)C(NS(=O)(=O)c1ccc2c(c1)OCCO2)C(C)C (stereo unspecified),i
CC1CCCCN1CCCNC(=O)c1cc(Br)c(Br)[nH]1 (stereo unspecified),i
CCOC(=O)N1CCN(C(=O)CNC(=O)c2nn(-c3ccc(OC)c(Cl)c3)c(=O)c3ccccc23)CC1,i
O=S(=O)(NCCc1csc(-c2ccccc2)n1)c1ccc2c(c1)OCCO2,18µM*
NC(=O)N/N=C/c1coc2ccc3ccccc3c2c1=O,i
COC(=O)c1ccc(N2C(=O)CC(N3CCOCC3)C2=O)cc1 (stereo unspecified),16µM*
COc1ccc(OC)c(CCNC(=O)C2=C(C)C(=O)OC23CCC(C)CC3)c1 (stereo unspecified),i
Cc1ccc(C(=O)/C=C/NCc2ccc(F)cc2)cc1,i
COc1ccc(SCC(=O)Nc2ccccc2Cl)cc1,i
COc1ccccc1NC(=O)CCN1C(=O)c2ccccc2S1(=O)=O,i
COc1ccc(-n2nc(C(=O)NCC(=O)Nc3cccc(Cl)c3)c3ccccc3c2=O)cc1,i
O=c1[nH]c2ccccc2nc1Cc1ccc([N+](=O)[O-])cc1,i
CCN(CC)c1cc(C)c2cc(NC(=O)c3ccccc3OC)ccc2n1,i
CN1CCN(S(=O)(=O)c2ccc(Sc3nnnn3-c3ccccc3)c([N+](=O)[O-])c2)CC1,i
Cc1cc(=O)[nH]c(SCC(=O)N2CCCC(C)C2)n1 (stereo unspecified),i
CN(Cc1ccccc1)c1ccc(C(=O)O)cc1[N+](=O)[O-],16µM*
Cc1ccc(/C=C/C(=O)c2ccc(O)cc2)cc1,16µM*
CN(C(=O)c1cc(-c2ccccc2)on1)C1CCCCC1,i
CCOC(=O)c1nnn(-c2nonc2N)c1CSc1nnc(N)s1,i
CN(c1nc2ccccc2nc1Cl)S(=O)(=O)c1ccccc1,13µM*
CC1CN(C(=O)N2c3ccccc3Sc3ccccc32)CC(C)O1 (stereo unspecified),13µM*
SMILES,TDP-43 rescue
COc1ccc(NS(=O)(=O)c2cc(NC(=O)COc3ccccc3)ccc2N2CCOCC2)cc1,i
COc1ccc(CN2CCNC(=O)C2CC(=O)NC2CCOCC2)c(F)c1 (stereo unspecified),i
Cn1c(SCC(=O)Nc2ccc3c(c2)OCCO3)nnc1-c1ccncc1,i
COc1ccc(-c2nc3c4cnn(-c5ccccc5F)c4ncn3n2)cc1,i
CCOC(=O)C1(C)CCCN(C(=O)c2cc(OC)c(OC)c(OC)c2)C1 (stereo unspecified),i
CCOc1cccc(C(=O)NC(=S)Nc2cccc(C)c2)c1,20µM*
COCCNC(=S)N/N=C(\C)c1ccc(OC)cc1,i
O=C(Nc1ccc(N2CCOCC2)cc1)c1ccc(Br)o1,i
CCc1ccccc1NC(=O)c1ccc(CN2CCC(Cc3ccccc3)CC2)cc1,i
COc1ccccc1-c1cc2nc(NCCc3ccncc3)ccn2n1,i
Cc1nc([N+](=O)[O-])c(C(=O)OCc2cccc(Br)c2)n1C,13µM*
CCCCC(=O)NCc1ccccc1Cl,i
O=C(C1=C(O)C(=O)N(CC2CCCO2)C1c1cccc(Cl)c1)c1ccco1 (stereo unspecified),i
CCCS(=O)(=O)N1CCC(C(=O)NCCC(C)C)CC1,i
O=C(NC1CCCCCC1)C(Cc1ccccc1)n1cccc1 (stereo unspecified),i
NC(=S)N/N=C/c1ccc(C23CC4CC(CC(C4)C2)C3)cc1,7.9µM*
O=C(NCC1CCN(C(=O)c2cccc([N+](=O)[O-])c2)CC1)c1cccc([N+](=O)[O-])c1,i
CCOC(=O)CN(C(=O)CNC(=O)c1ccco1)C(C(=O)NC1CCCCC1)c1cccnc1 (stereo unspecified),i
COc1cc(OC)cc(C2=NCCN2)c1,i
CCn1nc(C(=O)NNS(=O)(=O)c2ccc(C)cc2)c2ccccc2c1=O,i
CC(=O)c1cccc(NC(=O)CSc2n[nH]c(=O)n2C2CC2)c1,i
CCCNC(=O)C1(C)CCN(Cc2ccc(OCc3ccccc3)cc2)C1 (stereo unspecified),i
COc1ccc(CNC(=O)c2cc3sccc3n2C)cc1,13µM*
Cc1cccc(Nc2nnc(SCC(=O)Nc3ccccc3[N+](=O)[O-])s2)c1C,18µM*
CN(C)CC1CCCCC1OC(=O)/C=C/c1ccccc1 (stereo unspecified),i
CN(C)CCCNc1cc(C(C)(C)C)nc2c(-c3ccccc3)cnn12,i
O=C(Cc1ccccc1F)Nc1ccc(S(=O)(=O)Nc2ncccn2)cc1,i
O=C(CSc1nnc2c(Cl)cc(Cl)cn12)N1CCN(c2ccc(F)cc2)CC1,i
Cc1ccccc1-c1cnn(-c2cccc([N+](=O)[O-])c2)c1N,13µM*
